PubChem BioAssay
For some assays here: Potency and affinity values are given separately. Activity calls are given as the source filed them.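 The calls were made as follows, unless noted: active = primary screen hit whose fluorescence ratio, in both repeats, exceeds the weak agonist control mean by 3 SD; inactive = the rest.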

Tests used:
[1] = test system: TRPC4 beta (transient receptor potential cation channel C4), mouse; test: activators of mouse TRPC4 channel, confirmation, cell-based, Fluo4 calcium, HEK293 TRPC4beta/mu-opioid, duplicates, 10 µM (AID 2426;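 active = fluorescence ratio normalized to control raised more than 50% in primary screen plus both repeat runs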); conditions: Fluo4 calcium fluorescence, at 10 µM; stronger effect = higher value
[2] = test system: transient receptor potential cation channel C4 beta (TRPC4), mouse; test: activators of mouse TRPC4 channel, confirmation, cell-based, second round, Fluo4, HEK293 TRPC4beta/mu-opioid, 1 µM (AID 2461;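 active = primary screen active and over 50% activation in each of two duplicate runs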); conditions: Fluo4 calcium fluorescence, at 1 µM; stronger effect = higher value
[3] = test system: TRPC4 (transient receptor potential cation channel C4 beta), mouse; test: positive allosteric modulators of mouse TRPC4, confirmation, cell-based, second round, Fluo-4, HEK293 TRPC4beta/mu-opioid, 1 µM (AID 2554); conditions: DAMGO EC20, Fluo-4 calcium flux, at 1 µM; stronger effect = higher value
[4] = test system: TRPC4 beta (transient receptor potential cation channel C4), mouse; test: positive allosteric modulators of mouse TRPC4, confirmation, cell-based, Fluo-4, HEK293 TRPC4beta/mu-opioid (AID 2555;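 active = primary screen hit whose calcium fluorescence ratio, in both repeats, exceeds the weak agonist control mean by 3 SD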); conditions: DAMGO EC20, Fluo-4 calcium flux, at 10 µM; stronger effect = higher value
[5] = biological target: Short transient receptor potential channel 4 (Mus musculus) (UniProt Q9QUQ5); test: inhibitors of mouse TRPC4 channel, confirmation, cell-based, Fluo4, HEK293 TRPC4beta/mu-opioid (AID 2636;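 active = calcium signal cut by more than 3 SD below the full-agonist control yet still positive, in both repeats and the earlier primary screen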); conditions: DAMGO, Fluo4 calcium flux, at 10 µM; stronger effect = higher value
Short transient receptor potential channel 4 (Mus musculus), sequence (Q9QUQ5 whole entry, looked up): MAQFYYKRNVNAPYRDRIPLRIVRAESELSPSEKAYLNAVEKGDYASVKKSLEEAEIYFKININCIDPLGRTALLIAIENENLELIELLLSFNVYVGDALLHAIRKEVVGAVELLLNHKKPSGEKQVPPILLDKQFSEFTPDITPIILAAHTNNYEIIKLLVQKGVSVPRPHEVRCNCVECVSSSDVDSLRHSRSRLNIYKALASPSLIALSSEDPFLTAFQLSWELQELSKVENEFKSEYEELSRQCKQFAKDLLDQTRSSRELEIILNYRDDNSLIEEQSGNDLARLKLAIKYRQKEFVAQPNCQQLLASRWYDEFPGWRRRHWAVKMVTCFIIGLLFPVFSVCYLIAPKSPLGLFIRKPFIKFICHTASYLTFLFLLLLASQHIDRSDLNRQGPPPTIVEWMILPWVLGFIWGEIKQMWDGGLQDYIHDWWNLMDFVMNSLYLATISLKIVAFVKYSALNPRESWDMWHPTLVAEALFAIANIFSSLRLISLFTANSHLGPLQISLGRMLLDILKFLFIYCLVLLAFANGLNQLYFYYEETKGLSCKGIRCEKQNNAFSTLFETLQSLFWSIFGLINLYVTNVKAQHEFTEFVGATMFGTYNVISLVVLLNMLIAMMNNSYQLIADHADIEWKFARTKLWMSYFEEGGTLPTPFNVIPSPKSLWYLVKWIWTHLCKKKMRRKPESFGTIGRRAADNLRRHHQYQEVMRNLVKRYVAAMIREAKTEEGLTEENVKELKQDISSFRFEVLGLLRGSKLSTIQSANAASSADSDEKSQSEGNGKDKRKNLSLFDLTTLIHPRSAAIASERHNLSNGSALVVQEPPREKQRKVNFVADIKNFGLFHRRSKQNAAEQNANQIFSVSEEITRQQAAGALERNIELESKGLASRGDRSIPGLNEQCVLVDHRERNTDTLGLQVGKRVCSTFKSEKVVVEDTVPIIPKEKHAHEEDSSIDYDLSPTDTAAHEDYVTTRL

[6] = biological target: Short transient receptor potential channel 4 (Mus musculus) (UniProt Q9QUQ5); test: inhibitors of mouse TRPC4 channel, confirmation, cell-based, second round, Fluo4, HEK293 TRPC4beta/mu-opioid, 1 µM (AID 2637;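 active = calcium signal ratio cut to more than 3 SD under the fully stimulated control mean yet still positive, in both repeats and the primary screen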;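 as to inhibition: percent of integrated ratio relative to wells lacking test compound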); conditions: Fluo4 calcium flux, DAMGO, at 1 µM; stronger effect = higher value
[7] = biological target: Short transient receptor potential channel 4 (Mus musculus) (UniProt Q9QUQ5); test: mouse TRPC4 channel activators, dose response, cell-based, HEK293 TRPC4/mu-opioid, Fluo-4 calcium (AID 434937;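 active = primary screen activator hit with a dose response curve and TRPC4 channel activation at any tested dose; inactive = no activation, no dose response, or not a primary hit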)
[8] = biological target: Short transient receptor potential channel 4 (Mus musculus) (UniProt Q9QUQ5); test: TRPC4 positive allosteric modulators, dose response, cell-based, HEK293 TRPC4/mu-opioid, Fluo-4 calcium, EC20 DAMGO (AID 434941;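 active = earlier screen potentiator hit that boosts the TRPC4 ion channel at some dose, with a dose response; inactive = no potentiation, no dose response, or not a prior hit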;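 also: calcium entry triggered by an EC20 dose of DAMGO at the co-expressed mu-opioid receptor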)
[9] = biological target: Short transient receptor potential channel 4 (Mus musculus) (UniProt Q9QUQ5); test: mouse TRPC4 channel inhibitors, dose response, cell-based, HEK293 TRPC4/mu-opioid, Fluo-4 calcium (AID 434942;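 active = primary screen inhibitor hit that blocks the TRPC4 channel at some tested dose, yielding a dose curve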)
[10] = biological target: Short transient receptor potential channel 6 (Mus musculus) (UniProt Q61143); test: inhibition of mouse TRPC6 channel, confirmation, selectivity assay for TRPC4 inhibitor project, cell-based, HEK293, membrane potential dye, duplicate (AID 434948;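 active = active in primary screen and both duplicates, each dropping signal beyond three positive-control SD with fluorescence still positive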); conditions: HEK293 TRPC6, membrane potential dye fluorescence, at 10 µM, stimulated with maximal-effect acetylcholine; stronger effect = higher value
Short transient receptor potential channel 6 (Mus musculus), sequence (Q61143 whole entry, looked up): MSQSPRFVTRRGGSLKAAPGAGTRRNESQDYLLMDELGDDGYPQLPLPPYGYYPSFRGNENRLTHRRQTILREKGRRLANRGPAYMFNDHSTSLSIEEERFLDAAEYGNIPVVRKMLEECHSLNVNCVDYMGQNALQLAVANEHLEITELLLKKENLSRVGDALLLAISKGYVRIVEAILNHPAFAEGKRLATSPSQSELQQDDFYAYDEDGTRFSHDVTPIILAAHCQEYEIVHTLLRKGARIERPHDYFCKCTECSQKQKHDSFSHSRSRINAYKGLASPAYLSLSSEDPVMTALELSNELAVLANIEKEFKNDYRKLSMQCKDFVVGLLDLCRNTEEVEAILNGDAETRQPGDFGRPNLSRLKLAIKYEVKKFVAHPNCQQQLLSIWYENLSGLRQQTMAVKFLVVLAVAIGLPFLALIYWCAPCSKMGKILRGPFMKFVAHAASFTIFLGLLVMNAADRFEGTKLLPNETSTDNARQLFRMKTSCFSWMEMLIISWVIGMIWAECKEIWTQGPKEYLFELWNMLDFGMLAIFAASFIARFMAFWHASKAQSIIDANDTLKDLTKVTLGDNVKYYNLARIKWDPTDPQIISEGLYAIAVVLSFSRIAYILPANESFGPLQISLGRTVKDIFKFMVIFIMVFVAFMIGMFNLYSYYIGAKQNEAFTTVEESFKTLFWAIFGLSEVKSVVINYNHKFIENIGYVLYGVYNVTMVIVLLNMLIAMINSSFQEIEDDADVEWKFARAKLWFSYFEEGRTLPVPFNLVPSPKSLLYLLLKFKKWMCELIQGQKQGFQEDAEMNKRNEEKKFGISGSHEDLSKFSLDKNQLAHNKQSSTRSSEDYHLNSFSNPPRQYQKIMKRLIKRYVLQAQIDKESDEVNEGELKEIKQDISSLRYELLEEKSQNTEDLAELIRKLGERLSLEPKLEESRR

[11] = biological target: Short transient receptor potential channel 6 (Mus musculus) (UniProt Q61143); test: activation of mouse TRPC6 channel, confirmation, selectivity assay for TRPC4 activator project, cell-based, HEK293, membrane potential dye, duplicate (AID 434950;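 active = membrane potential signal rise above negative control mean plus 3 SD in both duplicates, also active in the earlier TRPC4 screen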); conditions: HEK293 TRPC6, membrane potential fluorescence, at 10 µM; stronger effect = higher value
[12] = biological target: Short transient receptor potential channel 6 (Mus musculus) (UniProt Q61143); test: TRPC6 potentiation by TRPC4 potentiator hits, confirmation, selectivity assay for TRPC4 potentiator project, HEK293 cells, membrane potential dye, duplicate (AID 434952;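 active = compound raising the membrane signal above positive-control mean plus 3 SD in both repeats, and a primary screen hit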); conditions: HEK293 TRPC6, membrane potential dye fluorescence, at 10 µM, maximal acetylcholine added after compound; stronger effect = higher value
[13] = biological target: Short transient receptor potential channel 4 (Mus musculus) (UniProt Q9QUQ5); test: calcium flux activators in TRPC4/5HT1a cells, counter-screen for TRPC4 activator project, cell-based, second counter screen, HEK293 TRPC4/5HT1a, Fluo-4 (AID 434977;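 active = calcium signal rise above buffer-control mean plus 5 SD in both duplicates, and also a hit in the primary screen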); conditions: Fluo-4 calcium flux, at 10 µM; stronger effect = higher value
[14] = calcium flux inhibitors in TRPC4/5HT1a cells, confirmation, counter-screen for TRPC4 inhibitor project, cell-based, second counter screen, HEK293 TRPC4/5HT1a, Fluo-4 (AID 434978;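 active = primary screen active whose calcium signal fell more than 3 SD beyond the full-serotonin control mean in both duplicate plates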;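 as to outcome: serotonin given first at submaximal then at maximal dose after compound preincubation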); conditions: Fluo-4 calcium flux, at 10 µM, serotonin added to trigger calcium flux; stronger effect = higher value
[15] = test system: TRPC4 (mouse), co-expressed with 5HT1a in HEK293; test: calcium flux potentiators in TRPC4/5HT1a cells, confirmation, counter-screen for TRPC4 potentiator project, cell-based, second counter screen, HEK293 TRPC4/5HT1a, Fluo-4 (AID 434979;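 active = signal rise over 3 SD above mean of control wells given weak agonist, in both repeats and first screen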); conditions: Fluo-4 calcium flux, at 10 µM, serotonin added at its EC20 dose; stronger effect = higher value
[16] = calcium flux activation in mu-opioid HEK293 cells, confirmation, counter-screen for TRPC4 activator project, cell-based, HEK293 mu-opioid receptor line (AID 449723;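 active = hit in primary screen, with calcium signal over 5 SD above buffer well mean in both duplicates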;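 also: counter screen cells carry the mu-opioid receptor alone and lack TRPC4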); conditions: Fluo-4 calcium fluorescence, at 10 µM; stronger effect = higher value
[17] = calcium flux enhancement in mu-opioid HEK293 cells, confirmation, counter-screen for TRPC4 allosteric potentiator project, cell-based, HEK293 mu-opioid receptor line (AID 449724;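 active = calcium signal rise more than 3 SD above the low-dose agonist control mean, in both duplicate plates and the primary screen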); conditions: Fluo-4 calcium flux, at 10 µM, compound added before EC20 DAMGO stimulus; stronger effect = higher value

CC1(C(=O)OCc2cc(=O)n3cc(Br)ccc3n2)CC1(Cl)Cl (centres undefined)
inactive: outcome [1] | outcome [2] | outcome [5] | outcome [6] | outcome [7] | outcome [8] | outcome [9] | outcome [10] | outcome [11] | outcome [12] | outcome [13] | outcome [14] | outcome [16] | outcome [17]
active: potentiation [3] 15% | potentiation [4] 84% | potentiation [15] 56.2%

Clc1cccc2c3c([nH]c12)CCNC3
active: potentiation [4] 38% | potentiation [15] 40.3%
inactive: outcome [1] | outcome [2] | outcome [3] | outcome [5] | outcome [6] | outcome [7] | outcome [8] | outcome [9] | outcome [10] | outcome [11] | outcome [12] | outcome [13] | outcome [14] | outcome [16] | outcome [17]

CCOC(=O)Cc1csc(NC(=O)NC2(C(F)(F)F)Oc3cc(Cl)c(Cl)cc3O2)n1
active: inhibition [5] 47% | inhibition [6] 41% | inhibition [14] 39.5%
inactive: outcome [1] | outcome [2] | outcome [3] | outcome [4] | outcome [7] | outcome [8] | outcome [9] | outcome [10] | outcome [11] | outcome [12] | outcome [13] | outcome [15] | outcome [16] | outcome [17]

N=c1c2c3c(sc2ncn1Cc1ccccc1)CCCC3
inactive: outcome [1] | outcome [2] | outcome [3] | outcome [4] | outcome [5] | outcome [6] | outcome [7] | outcome [8] | outcome [9] | outcome [10] | outcome [11] | outcome [12] | outcome [13] | outcome [14] | outcome [15] | outcome [16] | outcome [17]

CN(C)CCOc1ccc2ccccc2c1
active: potentiation [3] 8% | potentiation [4] 14% | potentiation [15] 19.8%
inactive: outcome [1] | outcome [2] | outcome [5] | outcome [6] | outcome [7] | outcome [8] | outcome [9] | outcome [10] | outcome [11] | outcome [12] | outcome [13] | outcome [14] | outcome [16] | outcome [17]

C=CCn1c(=N)n(CC(O)COc2ccccc2OC)c2ccccc21 (centres undefined)
inactive: outcome [1] | outcome [2] | outcome [3] | outcome [4] | outcome [5] | outcome [6] | outcome [7] | outcome [8] | outcome [9] | outcome [10] | outcome [11] | outcome [12] | outcome [13] | outcome [14] | outcome [15] | outcome [16] | outcome [17]

COC(=O)c1ccc(COc2ccc(/C=N/Nc3nc(C)cc(=O)[nH]3)cc2)cc1
inactive: outcome [1] | outcome [2] | outcome [3] | outcome [4] | outcome [5] | outcome [6] | outcome [7] | outcome [8] | outcome [9] | outcome [10] | outcome [11] | outcome [12] | outcome [13] | outcome [14] | outcome [15] | outcome [16] | outcome [17]
